The subject of the test is Plasmodium falciparum NF54 stage V gametocytes. Nature of the test: viability index relative to DMSO control (fraction); higher = less gametocyte killing. Particulars: 2.5 µM, incubation time: 72 h. A digest of the protocol:
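Viability index is the count of red-stained particles in a well divided by the plate mean of solvent-only wells. Particles of 20–70 µm2 were counted in one imaged field per well after one to two hours with 3 µl of 2.5 µM MitoTracker Red CMXRos and 0.13% saponin. Before staining, P. falciparum NF54 stage V gametocytes in serum-free medium (0.75% gametocytemia, 1.25% hematocrit, 10 µl, 1,536-well plates) were kept with compound at 2.5 µM for 72 hr at 37°C under low oxygen.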

The mark [1] stands for this setting: library set: Broad Institute DOS.

± gives the uncertainty stated by the source. Over roughly 9,900 compounds, “viability index relative to DMSO control” has its median near 1; the lowest 2% begin near 0.85. For the sample, the lowest values were picked, then their nearest neighbours and some compounds at random.

Drawing on the supplement of paper PMC4723716, this text covers viability index for 34 compounds.

In turn, `C/C=C/c1ccc2c(c1)[C@@H]1[C@@H](CCN1C(=O)C1CCCC1)[C@H](CO)N2` yielded a viability index under setting [1] of 1.06 ± 0.045.
Same read-out and setting: for `C[C@@H]1CCCCO[C@H](CN(C)C(=O)NC2CCCCC2)[C@@H](C)CN([C@H](C)CO)C(=O)c2cc(N(C)C)ccc2O1` the value was 1.14 ± 0.11; for `O=C(Nc1ccccc1)N1CC(=O)N2[C@H](CO)[C@H](c3ccc(C#CC4CCCCC4)cc3)[C@@H]2C1`, 0.96 ± 0.031; for `Cc1noc(C)c1NC(=O)N(C)C[C@@H]1OCc2ccccc2-c2c(n(C)c3ccccc23)C(=O)N([C@@H](C)CO)C[C@H]1C`, 1.02 ± 0.1.
Same read-out and setting: to `Cc1noc(C)c1NC(=O)N(C)C[C@@H]1Oc2cc(C#CCN(C)C)ccc2S(=O)(=O)N([C@@H](C)CO)C[C@H]1C` belongs 0.947 ± 0.18; to `CC(C)C#Cc1ccc([C@H]2[C@@H](CO)N3C(=O)CN(C(=O)c4ccc5c(c4)OCO5)C[C@@H]23)cc1`, 1.03 ± 0.021.
Still for that read-out and setting: for `CNC[C@H]1Oc2c(NS(=O)(=O)c3ccc(Cl)cc3)cccc2C(=O)N([C@@H](C)CO)C[C@H]1C` the value was 1.01 ± 0.034.
For `O=C(C[C@@H]1CC[C@@H]2[C@H](COC[C@H](O)CN2C(=O)c2cc(Cl)cc(Cl)c2)O1)N1CCc2ccccc2C1`, the viability index under setting [1] stood at 1.032 ± 0.0059.
Still for that read-out and setting: to `Cc1ccc(OC(=O)N(C)C[C@@H]2OCc3ccccc3-c3ccccc3C(=O)N([C@H](C)CO)C[C@@H]2C)cc1` belongs 0.993 ± 0.036.
On the same count and under the same terms, for `Cc1ccc(OC(=O)N(C)C[C@@H]2OCc3ccccc3-c3ccccc3C(=O)N([C@H](C)CO)C[C@H]2C)cc1` the value was 0.834 ± 0.091; for `Cc1ccc(OC(=O)N(C)C[C@@H]2OCc3ccccc3-c3ccccc3C(=O)N([C@@H](C)CO)C[C@H]2C)cc1`, 0.88 ± 0.0063; for `C[C@@H]1CN([C@H](C)CO)C(=O)c2ccccc2-c2ccccc2CO[C@@H]1CN(C)C(=O)c1cc(Cl)cc(Cl)c1`, 0.8517 ± 0.003.
Regarding `C[C@@H]1CN([C@@H](C)CO)C(=O)c2ccccc2-c2ccccc2CO[C@@H]1CN(C)Cc1ccc(Oc2ccccc2)cc1`, the viability index under setting [1] was 0.871 ± 0.0091.
Turning to `C[C@H](CO)N1C[C@H](C)[C@@H](CN(C)Cc2ccc(Oc3ccccc3)cc2)OCc2ccccc2-c2ccccc2C1=O`, the viability index under setting [1] is 0.801 ± 0.016.
On the same count and under the same terms, to `C[C@@H]1CN([C@@H](C)CO)C(=O)c2ccccc2-c2ccccc2CO[C@H]1CN(C)C(=O)c1cc(Cl)cc(Cl)c1` belongs 0.937 ± 0.19; to `C[C@@H]1CN([C@H](C)CO)C(=O)c2ccccc2-c2ccccc2CO[C@@H]1CN(C)Cc1ccc(Oc2ccccc2)cc1`, 1.028 ± 0.0055.
For `C[C@H](CO)N1C[C@H](C)[C@H](CN(C)C(=O)c2cc(Cl)cc(Cl)c2)OCc2ccccc2-c2ccccc2C1=O`, the viability index under setting [1] was 1.04 ± 0.066.
Still for that read-out and setting: to `O=C(c1ccncc1)N1CC2(C1)[C@H](c1ccccc1)[C@@H](CO)N2CC1CC1` belongs 1.08 ± 0.016.
Same read-out and setting: for `Cc1noc(C)c1NC(=O)Nc1ccc2c(c1)C(=O)N([C@@H](C)CO)C[C@@H](C)[C@@H](CN(C)Cc1ccc3c(c1)OCO3)OCCCC[C@@H](C)O2` the value was 1.15 ± 0.058; for `O=C(c1ccccn1)N1C[C@H]2[C@@H](c3ccccc31)[C@@H](CO)N2C(=O)Nc1ccccc1Cl`, 1.05 ± 0.026.
On the same count and under the same terms, for `CCS(=O)(=O)Nc1ccc2c(c1)C(=O)N(C)[C@@H]1CC[C@H](CC(=O)N[C@@H]3CCN(Cc4ccccc4)C3)O[C@@H]1CO2` the value was 1.05 ± 0.04; for `O=S(=O)(c1cccc(F)c1)N1CC[C@H]2[C@H](CO)Nc3ccc(C#Cc4ccccc4F)cc3[C@H]21`, 1.1 ± 0.012.
Regarding `COc1ccc(CN(C)C[C@@H]2Oc3ccc(NC(=O)Nc4ccc5c(c4)OCO5)cc3CC(=O)N([C@H](C)CO)C[C@@H]2C)cc1`, the viability index under setting [1] is 0.983 ± 0.077.
The same measure, in the same setting: to `COc1ccc2c3c([C@H](CO)N(C[C@]33CN(C3)S(=O)(=O)c3cn(C)cn3)C(=O)Nc3ccc(F)cc3)n(C)c2c1` belongs 1.114 ± 0.0043.
On the same count and under the same terms, to `COc1ccc(NC(=O)N(C)C[C@H]2Oc3ccc(NC(=O)Nc4cccc5ccccc45)cc3CC(=O)N([C@H](C)CO)C[C@@H]2C)cc1` belongs 0.968 ± 0.027; to `COc1ccccc1-c1ccc([C@@H]2[C@@H](C#N)N(C(=O)c3cccnc3)[C@@H]2CO)cc1`, 1.06 ± 0.063; to `CN(C)CC(=O)N1[C@H](C#N)[C@H](c2ccccc2-c2ccccc2F)[C@@H]1CO`, 1.1 ± 0.066.
Still for that read-out and setting: for `O=C(C[C@H]1CC[C@H]2[C@@H](COC[C@@H](O)CN2S(=O)(=O)c2ccc(F)cc2)O1)NCCN1CCCCC1` the value was 1.01 ± 0.12.
`COc1ccccc1C#Cc1ccc([C@@H]2[C@@H](CO)N3CCCCN(CCC(F)(F)F)C[C@H]23)cc1` came in with a viability index (library set: Broad Institute Blood Stage) of 0.759 ± 0.06.
Take `OC[C@H]1[C@H](c2ccc(C#Cc3ccccc3F)cc2)[C@@H]2CN(CC3CCOCC3)CCCCN12`: the viability index under setting [1] is 0.8726 ± 0.0019.
Still for that read-out and setting: to `COc1ccccc1C#Cc1ccc([C@H]2[C@H]3CN(C(=O)C4CCC4)CCCCN3[C@H]2CO)cc1` belongs 0.971 ± 0.013; to `OC[C@@H]1[C@@H](c2ccc(C#Cc3ccccc3F)cc2)[C@H]2CN(CC3CCOCC3)CCCCN12`, 0.852 ± 0.021.
The same measure, in the same setting: for `OC[C@H]1[C@@H](c2ccc(C#Cc3ccccc3F)cc2)[C@H]2CN(CC3CCOCC3)CCCCN21` the value was 0.938 ± 0.011; for `COc1ccccc1C#Cc1ccc([C@@H]2[C@H](CO)N3CCCCN(C(=O)C4CCC4)C[C@@H]23)cc1`, 0.967 ± 0.025.
